One test relates to DIO1 (gene 1733). Kind of test: CCTE_GLTED_hDIO1: CCTE's human Deiodinase 1 (DIO1) Inhibition Assay, Great Lakes Toxicology and Ecology Division (GLTED) Lab (AID 2283987; active = hit-call score of the fitted dose curve at least 0.9, where 1 is the maximum;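 note: isolated human DIO1 enzyme in a cell-free setup rather than cells; enzyme activity read as free iodide liberated from substrate via Sandell-Kolthoff colorimetry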). The essentials:
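Inhibition of human deiodinase 1 is scored as reduced iodide liberation after a 3 h enzyme–chemical incubation, detected colorimetrically by the Sandell-Kolthoff reaction against DMSO controls.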

In test [1] the target is Nucleoli Translocation, AR (gene 367) (UniProt P10275). The experiment in a line: UPITT_HCI_U2OS_AR_TIF2_Nucleoli_Antagonist: University of Pittsburgh U2OS Androgen Receptor-Transcriptional Intermediary Factor 2 (AR-TIF2) Antagonism High Content Imaging Assay for Nucleoli Translocation (AID 2283997; active = hit-call score of the fitted dose curve at least 0.9, where 1 is the maximum). In short, it runs like this: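 Antagonism is read as loss of nucleolar AR-RFP signal relative to DHT, imaged in U2OS cells also carrying GFP-TIF2. Compounds screened at 20 uM final, 0.2% DMSO; primary actives retested in triplicate.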
Sequence of Nucleoli Translocation, AR (gene 367) (P10275 whole entry, looked up): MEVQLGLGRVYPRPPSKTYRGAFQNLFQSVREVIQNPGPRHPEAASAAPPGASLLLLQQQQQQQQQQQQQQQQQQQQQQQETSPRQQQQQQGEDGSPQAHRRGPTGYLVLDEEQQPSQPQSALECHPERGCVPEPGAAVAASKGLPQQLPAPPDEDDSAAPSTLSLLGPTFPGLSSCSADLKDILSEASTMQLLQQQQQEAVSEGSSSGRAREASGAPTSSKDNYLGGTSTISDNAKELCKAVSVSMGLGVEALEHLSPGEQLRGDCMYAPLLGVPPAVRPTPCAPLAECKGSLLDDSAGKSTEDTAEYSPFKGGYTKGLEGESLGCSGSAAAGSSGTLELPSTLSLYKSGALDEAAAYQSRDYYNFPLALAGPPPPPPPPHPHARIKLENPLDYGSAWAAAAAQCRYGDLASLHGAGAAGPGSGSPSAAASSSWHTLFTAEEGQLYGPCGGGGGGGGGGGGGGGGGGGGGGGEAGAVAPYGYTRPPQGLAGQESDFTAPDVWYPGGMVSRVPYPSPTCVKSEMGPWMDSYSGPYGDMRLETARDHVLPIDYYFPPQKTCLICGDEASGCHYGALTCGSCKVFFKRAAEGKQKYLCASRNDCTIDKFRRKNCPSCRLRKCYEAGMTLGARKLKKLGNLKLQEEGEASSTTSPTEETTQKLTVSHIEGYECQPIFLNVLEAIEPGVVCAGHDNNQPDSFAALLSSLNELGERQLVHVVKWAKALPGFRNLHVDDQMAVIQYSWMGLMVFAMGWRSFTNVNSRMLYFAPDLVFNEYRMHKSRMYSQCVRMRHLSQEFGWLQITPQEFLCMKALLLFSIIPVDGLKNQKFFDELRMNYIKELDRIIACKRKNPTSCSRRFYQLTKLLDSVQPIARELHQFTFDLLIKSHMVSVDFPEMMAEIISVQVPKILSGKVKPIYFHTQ

The target is the same in test [2]. The experiment in a line: UPITT_HCI_U2OS_AR_TIF2_Nucleoli_Agonist: University of Pittsburgh U2OS Androgen Receptor-Transcriptional Intermediary Factor 2 (AR-TIF2) Agonism High Content Imaging Assay for Nucleoli Translocation (AID 2283998; active = hit-call score of the fitted dose curve at least 0.9, where 1 is the maximum). The essentials: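 Readout is red (AR-RFP) fluorescence localized to nucleoli, measured by high-content imaging and analysed for increase relative to DMSO. Compound series spanned 0.195 to 50 uM final in 0.5% DMSO.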

The target of test [3] is Ratio of Nucleoli Translocation and Cytoplasm, AR (gene 367) (UniProt P10275). Kind of test: UPITT_HCI_U2OS_AR_TIF2_Nucleoli_Cytoplasm_Ratio_Antagonist: University of Pittsburgh U2OS Androgen Receptor-Transcriptional Intermediary Factor 2 (AR-TIF2) Antagonism High Content Imaging Assay for Ratio of Nucleoli Translocation and Cytoplasm (AID 2283999; active = hit-call score of the fitted dose curve at least 0.9, where 1 is the maximum;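 note: antagonists lower the DHT-driven ratio of nucleolar to cytoplasmic red signal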). The essentials: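 High-content imaging of red fluorescence ratio, nucleoli versus cytoplasm, in U2OS expressing AR-RFP and TIF2-GFP, fitted relative to DHT. Compounds tested once at 20 uM final, then 0.195 to 50 uM final in serial dilution.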
Sequence of Ratio of Nucleoli Translocation and Cytoplasm, AR (gene 367) (P10275 whole entry, looked up): as above

Test [4] has the same target. Kind of test: UPITT_HCI_U2OS_AR_TIF2_Nucleoli_Cytoplasm_Ratio_Agonist: University of Pittsburgh U2OS Androgen Receptor-Transcriptional Intermediary Factor 2 (AR-TIF2) Agonism High Content Imaging Assay for Ratio of Nucleoli Translocation and Cytoplasm (AID 2284000; active = hit-call score of the fitted dose curve at least 0.9, where 1 is the maximum;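 note: hits raise the red nucleolar to cytoplasm ratio above vehicle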). In short, it runs like this: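 Compounds tested at 20 uM final in primary screen (0.2% DMSO) and 0.195-50 uM final in dose-response (0.5% DMSO). Imaging of human U2OS cells bearing RFP-AR and GFP-TIF2; endpoint is nucleoli/cytoplasm red signal ratio, positive direction relative to DMSO.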

Test [5] can be described thus: CCTE_Shafer_MEA_acute_spike_number: CCTE's Neural Acute Assay for Total Number of Spikes, Shafer Lab (AID 2284008).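 For AC50: curve fitted for decrease in spike count so AC50 reflects inhibitors.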 The essentials:
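Read-out is the total spike count over 40 min, expressed as percent change from each well's own pre-treatment baseline and fitted in the loss direction against DMSO. Rat cortical neurons were exposed at 0.03-40 uM on DIV 13 or 15.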

The nature of test [6]: CCTE_Shafer_MEA_acute_firing_rate_mean: CCTE's Neural Acute Assay for Mean Firing Rate, Shafer Lab (AID 2284009).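 Note: analyzed for loss of signal so actives lower firing rate relative to DMSO.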 In short, it runs like this: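 Primary rat cortical neurons on 16-electrode MEA wells were exposed on DIV 13 or 15 to compound (0.03-40 uM). Spike counts per recording time, averaged over electrodes, were compared between 40-min baseline and 40-min post-exposure recordings as percent change.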

Test [7] is described as follows: CCTE_Harrill_HTTr_Viability_MCF7: CCTE's 6-hour Cell Viability Assessment for the High-Throughput Transcriptomics (HTTr) Platform, in MCF-7 cells cultured in DMEM + 10% fetal bovine serum, Harrill Lab (AID 2284010). In short, it runs like this: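 Propidium iodide exclusion, imaged by high-content analysis, gauged viability after a six-hour exposure across eight concentrations. Cells were MCF-7 grown in DMEM with 10% fetal bovine serum; fits run in both directions against DMSO.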

The nature of test [8]: CCTE_Simmons_MITO_basal_resp_rate: CCTE's HepG2 Seahorse XF Respirometric Screening Assay at Basal Respiratory State, Simmons Lab (AID 2284001). The conditions noted are these: actives raise or lower the signal. In short, it runs like this:
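Basal-phase OCR in HepG2 cells, read at 6-min intervals across a 72-min run, with test compound injected at 125 nM–100 uM final (7 points). Fitted both directions against DMSO; three biological replicates per concentration.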

A short description of test [9]: CCTE_Simmons_MITO_max_resp_rate: CCTE's HepG2 Seahorse XF Respirometric Screening Assay at Maximal Respiratory State [uncoupled], Simmons Lab (AID 2284002). The conditions noted are these: actives raise or lower the signal. The essentials: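 Read-out is oxygen consumption rate at maximal respiration, taken after FCCP uncoupling of compound-treated HepG2 cells. Seven final concentrations from 125 nM to 100 uM were tested, each in three biological replicates.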

Test [10] can be described thus: CCTE_Simmons_MITO_inhib_resp_rate: CCTE's HepG2 Seahorse XF Respirometric Screening Assay at Inhibited Respiratory State [full ETC block], Simmons Lab (AID 2284006). As to conditions: actives raise or lower the signal. In short, it runs like this: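 This endpoint is the respiration rate remaining after rotenone/antimycin A block, in HepG2 cells on a Seahorse XF96. Chemicals spanned 125 nM–100 uM final, in three biological replicates. OCR was read every 6 minutes for 72 minutes and compared with DMSO vehicle.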

The nature of test [11]: CCTE_Simmons_MITO_viability: CellTiter-Glo Viability Assessment for CCTE's HepG2 Seahorse XF Respirometric Screening Assay [post-hoc], Simmons Lab (AID 2284007; active = hit-call score of the fitted dose curve at least 0.9, where 1 is the maximum;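 for AC50: cells exposed to chemical for 90 min before the ATP read; actives lower ATP signal relative to DMSO baseline meaning reduced viability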). The essentials: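 Luciferase-coupled ATP read-out after the Seahorse run: HepG2 cells treated 90 minutes with test chemical, 7-point series of 125 nM–100 uM final, in triplicate biological runs. Vehicle DMSO; dichlone as positive control over 8 concentrations.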

The nature of test [12]: CCTE_Harrill_HTTr_Viability_PRF_DMEM_6hr: (Pilot) CCTE's 6-hour Cell Viability Assessment for the High-Throughput Transcriptomics (HTTr) Platform, in MCF-7 cells cultured phenol red-free DMEM + 10% charcoal-stripped fetal bovine serum, Harrill Lab (AID 2283976). In short, it runs like this:
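Membrane integrity by high-content imaging of propidium iodide uptake, six hours after dosing with eight concentrations. Cells: MCF-7 grown in phenol red-free DMEM plus 10% charcoal-stripped serum; DMSO serves as baseline for bidirectional fits.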

A short description of test [13]: CCTE_Harrill_HTTr_Viability_PRF_DMEM_12hr: (Pilot) CCTE's 12-hour Cell Viability Assessment for the High-Throughput Transcriptomics (HTTr) Platform, in MCF-7 cells cultured in phenol red-free DMEM + 10% charcoal-stripped fetal bovine serum, Harrill Lab (AID 2283977). The essentials: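 Membrane integrity was scored via propidium iodide dye exclusion imaging, fitted in both directions relative to DMSO. Compounds ran as eight-point dilutions for 12 hours on MCF-7 grown in phenol red-free DMEM plus 10% charcoal-stripped serum.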

The nature of test [14]: CCTE_Harrill_HTTr_Viability_PRF_DMEM_24hr: (Pilot) CCTE's 24-hour Cell Viability Assessment for the High-Throughput Transcriptomics (HTTr) Platform, in MCF-7 cells cultured in phenol red-free DMEM + 10% charcoal-stripped fetal bovine serum, Harrill Lab (AID 2283980). The essentials: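 Propidium iodide exclusion imaged at 24 h after dosing scores viability; cells were MCF-7 grown in phenol red-free DMEM plus 10% charcoal-stripped serum, tested in eight concentrations, fitted in both directions against DMSO.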

A short description of test [15]: CCTE_Harrill_HTTr_Apoptosis_DMEM_6hr: (Pilot) CCTE's 6-hour Apoptosis Assessment for the High-Throughput Transcriptomics (HTTr) Platform, in MCF-7 cells cultured in DMEM + 10% fetal bovine serum, Harrill Lab (AID 2283981). The essentials: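 MCF-7 cells grown in DMEM + 10% FBS were exposed for 6 hours to an eight-point dilution series. CellEvent Caspase 3/7 Green signal was imaged; activity fitted bidirectionally against DMSO.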

A short description of test [16]: CCTE_Harrill_HTTr_Apoptosis_DMEM_12hr: (Pilot) CCTE's 12-hour Apoptosis Assessment for the High-Throughput Transcriptomics (HTTr) Platform, in MCF-7 cells cultured in DMEM + 10% fetal bovine serum, Harrill Lab (AID 2283982). In short, it runs like this: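 Caspase-3/7 activity was measured by high-content imaging (CellEvent Caspase 3/7 Green) after a 12-hour exposure of MCF-7 cells grown in DMEM with 10% FBS. Eight-point concentration series, fitted bidirectionally against vehicle.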

A short description of test [17]: CCTE_Harrill_HTTr_Apoptosis_DMEM_24hr: (Pilot) CCTE's 24-hour Apoptosis Assessment for the High-Throughput Transcriptomics (HTTr) Platform, in MCF-7 cells cultured in DMEM + 10% fetal bovine serum, Harrill Lab (AID 2283983). In short, it runs like this: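 Caspase-3/7 activity read by high-content imaging (CellEvent Green reagent) 24 h after dosing. MCF-7 cells grown in DMEM with 10% FBS received an eight-point concentration series; fits were bidirectional versus DMSO.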

Test [18] in a line: CCTE_Harrill_HTTr_Apoptosis_PRF_DMEM_6hr: (Pilot) CCTE's 6-hour Apoptosis Assessment for the High-Throughput Transcriptomics (HTTr) Platform, in MCF-7 cells cultured phenol red-free DMEM + 10% charcoal-stripped fetal bovine serum, Harrill Lab (AID 2283984). In short, it runs like this:
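Caspase-3/7 activity (CellEvent Green) read by high-content imaging 6 h after dosing, eight concentrations. Cells: MCF-7, phenol red-free DMEM with 10% charcoal-stripped serum. Curves fit both directions against DMSO.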

A short description of test [19]: CCTE_Harrill_HTTr_Apoptosis_PRF_DMEM_24hr: (Pilot) CCTE's 24-hour Apoptosis Assessment for the High-Throughput Transcriptomics (HTTr) Platform, in MCF-7 cells cultured in phenol red-free DMEM + 10% charcoal-stripped fetal bovine serum, Harrill Lab (AID 2283986). In short, it runs like this: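 Eight concentrations tested for 24 h on MCF-7 grown in charcoal-stripped serum, phenol red-free DMEM. High content imaging of CellEvent Caspase 3/7 Green signal gives apoptosis read-out, fitted both ways relative to DMSO.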

Structures are written as SMILES. Inconclusive results are not listed. Calls of active or inactive are those of the source. Rule for the calls, unless noted: active = hit-call score of the fitted dose curve at least 0.9, where 1 is the maximum; inactive = score below 0.9.

On to `CCCCCCCCCCCCc1ccccc1S(=O)(=O)O`, for which the AC50 (usually the midpoint of the concentration-response curve, whichever way the signal moves) with DIO1 (gene 1733) is 96.3 µM (active); in test [1] it was 83 µM (active); in test [2] it was 90.7 µM (active); in test [4] it was 90.9 µM (active). The result in [3], in [5], in test [6] and in test [7] was inactive.
For the compound `NC(=O)N1C(=O)C(C(=O)c2cc(Cl)cs2)c2cc(F)c(Cl)cc21` (stereo unspecified), the concentration at half-maximal activity (AC50) in the test with DIO1 (gene 1733) is 37.4 µM (active); in [8], 5.91 µM (active); in test [9], 17.7 µM (active); in test [11], 2.3 µM (active). Moreover, the call in [1], in test [2], in test [3], in [4], in [10] and in [7] was inactive.
Turning to `CC(C)(C)c1ccc(O)c(C(C)(C)C)c1`, the concentration at half-maximal activity (AC50) in the test on DIO1 (gene 1733) is 108 µM (active). For the same compound, the result in test [7] was inactive.
With `CC[C@H](c1ccc(O)cc1)[C@@H](CC)c1ccc(O)cc1`, the AC50 is 50 µM (active) in test [1]; 50 µM (active) in [2]; 50 µM (active) in test [4]; 20.8 µM (active) in [8]; 30 µM (active) in [9]; 40.4 µM (active) in test [10]. The AC50 in test [11] is 12.6 µM (active). In addition, the result in [3], in test [5], in [6] and in test [7] was inactive.
Regarding `O=c1c(-c2ccc(O)cc2)coc2cc(O)ccc12`, the AC50 is 17.2 µM (active) in the test on DIO1 (gene 1733) and 3.28 µM (active) in [5]. Besides, the outcome in [1], in test [6] and in test [7] was inactive.
In the case of `CN1CCN(c2ccccc2/C=C2\SCCN(c3ccc(Cl)c(Cl)c3)C2=O)CC1`, the compound was classed as inactive in test [8], in test [9] and in test [10]. Besides, the figures for the AC50 in test [5], in test [6] and in test [7] were 10.3 µM (active), 10.5 µM (active) and 73.7 µM (active), respectively.
For the compound `CCCOc1sc(C(=O)N2CCC(c3cc(CN)ccc3F)CC2)c(C)c1Br`, the call in [1], in test [3], in test [5] and in test [6] was inactive. Moreover, the concentration at half-maximal activity (AC50) in [2] is 7.93 µM (active); in [4], 8.47 µM (active).
With `Cc1cc(CCN2CCN(c3nsc4ccccc34)CC2)cc2c1NC(=O)CC2(C)C`, the concentration at half-maximal activity (AC50) is 50 µM (active) in test [1]; 12.2 µM (active) in [8]; 17 µM (active) in [9]; 9.34 µM (active) in [11]; 8.94 µM (active) in test [5]; 8.94 µM (active) in [6]. For the same compound, the concentration at half-maximal activity (AC50) in [7] was 77.3 µM (active). In addition, the result in test [3], in [4] and in test [10] was inactive.
Regarding `CCCCCCCCCCCCCCCS(=O)(=O)Oc1ccccc1`, the result in test [5] and in [6] was inactive.
For `CCCCCCCCCCCCN1CCCC1=O`, the results for the AC50 (in the test with DIO1 (gene 1733); in [8]; in [9]) were 159 µM (active), 31.4 µM (active) and 34.8 µM (active), respectively. Also, the compound was called inactive in test [10], in [11], in test [5], in [6] and in test [7].
With `O=C(O)Cc1cc(I)c(Oc2cc(I)c(O)c(I)c2)c(I)c1`, the result in test [12], in test [13], in test [14], in [15], in test [16] and in test [17] was inactive. Also, the result in test [18], in test [19], in test [8], in test [9], in test [10] and in [11] was inactive. The result in test [7] was inactive.
